Measurements as given in PubChem BioAssay AID463173 (ICCB-Longwood Screening Facility, Harvard Medical School, 2010).
Among all 52,000 compounds or so, about 4,300 (8.3%) were called active. Many of the other results were omitted from the sample, so actives are more common in it than they were. Values without a mark were called inactive. Rule as the data show it: active = survival mostly below about 52% (no sharp cut-off); inactive = mostly above about 56%.

tested on: DeltatarO mutant; experiment: S. aureus survival, RN4220 and DeltatarO strains – OD600, teichoic acid synthesis inhibitors, primary screen (AID 463173); details: S. aureus RN4220 wild type/DeltatarO growth, OD600, 18 h, active compounds read low, screened at 18.75 µg/mL (by protocol)

SMILES	survival
CCNC(=S)N1CCC(C(=O)c2ccc3c(c2)OCCO3)CC1	58% (active)
Cc1ccc(-n2c(SCC(=O)NC(C)(C)C)nc(O)cc2=O)cc1	107%
CCN(c1ccccc1)S(=O)(=O)c1ccc(NC(=O)c2nc(SC(C)C)ncc2Cl)cc1	44% (active)
Cc1ccc(Cl)cc1N(C)C(=O)c1cc2c(Cl)nc3ccccc3c2s1	54%
O=c1oc2ccccc2cc1-c1cn2cc(Cc3ccc(Br)cc3)sc2n1	66%
CCOc1ccc(OCC)c(NC(=O)C2CCN(S(=O)(=O)c3ccc(Br)s3)CC2)c1	80%
Cc1ccc(CSc2nc3ccc(NC(=O)COc4ccccc4)cc3s2)cc1	87%
Cc1ccc(/C=C/C(=O)N2CCC(c3nc4ccccc4o3)CC2)cc1	87%
Cc1ccc(Nc2nc3ccc(C(=O)c4ccccc4)cc3n3c(C)nnc23)c(C)c1	105%
CCc1ccccc1NC(=O)Cn1c(=O)c2cccn2c2ccc(F)cc21	83%
CCC(C)c1ccc(NC(=O)C2CCCN(c3ncccn3)C2)cc1 (stereo unspecified)	81%
COCCCNc1nc2cc(OC)c(OC)cc2c2nc(-c3ccccc3)nn12	47% (active)
CCn1c(=O)n(CC)c2cc(N3CCCCC3)c(NC(=O)Nc3ccccc3C(F)(F)F)cc21	101%
CCOC(=O)c1cn(CC(=O)Nc2ccc(OC)cc2OC)nn1	83%
Cc1cc2c(cc1S(=O)(=O)NCc1ccc(N(C)C)cc1)OCC(=O)N2	80%
CSc1cccc(NS(=O)(=O)c2ccc3[nH]cc(C(=O)N4CCCCCC4)c(=O)c3c2)c1	82%
Cc1cc(SCCN2CCOCC2)nc2ccccc12	68%
Cc1oc(-c2ccc(Cl)cc2)nc1CN1CCCC(C(=O)NCc2ccc(Cl)cc2)C1 (stereo unspecified)	59%
COC(=O)c1ccc(NC(=O)c2cc3cc4ccc(OC)c(Cl)c4nc3s2)cc1	98%
O=C(C1CCCN(S(=O)(=O)c2cccc3nsnc23)C1)N1CCN(c2ccccc2Cl)CC1 (stereo unspecified)	107%
COc1c(Cl)cc(Cl)cc1C(=O)Nc1cccc(-c2nc3ccccc3o2)c1C	109%
O=C(CSc1nc(-c2ccccc2)cc(=O)[nH]1)Nc1ccccc1F	89%
Cn1c(=O)n(C)c2cc(N3CCCCC3)c(NC(=O)Nc3ccc(Br)cc3)cc21	88%
COc1cc(C(=O)NCC(c2cccnc2)N2CCc3ccccc32)cc(OC)c1OC (stereo unspecified)	44% (active)
CC1=C(C(=O)Nc2cccc(F)c2)C2(CCCCCC2)OC1=O	70%
CCCCSc1nnc2c(n1)OC(c1ccc(Br)s1)Nc1ccccc1-2 (stereo unspecified)	10% (active)
